Among the data in PubChem BioAssay AID1835 (Johns Hopkins Ion Channel Center, 2009) are activity increase over dofetilide control, less the hit threshold values, retold here.

Hit rate of the full screen: of about 2,400 compounds, about 750 (31%) were called active. Some of the results follow. Unmarked numbers belong to inactive results.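 Rule for the calls: active = median signal gain over dofetilide-blocked control wells reaching their mean plus 3 SD, so readout 1 at least 0; inactive = the rest.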

For this assay, the target named is Voltage-gated inwardly rectifying potassium channel KCNH2 (Homo sapiens) (UniProt Q12809). Description: modulators restoring hERG flux under dofetilide – cell-based, thallium flux, duplicate retest, dofetilide IC70, confirmation (AID 1835). Conditions: hERG cell line, FluxOR thallium flux, dofetilide-blocked; at 10 µM; stronger effect = higher value. In general terms: Block of hERG is tested as a sign of cardiac risk.
Voltage-gated inwardly rectifying potassium channel KCNH2 (Homo sapiens), sequence (Q12809 whole entry, looked up): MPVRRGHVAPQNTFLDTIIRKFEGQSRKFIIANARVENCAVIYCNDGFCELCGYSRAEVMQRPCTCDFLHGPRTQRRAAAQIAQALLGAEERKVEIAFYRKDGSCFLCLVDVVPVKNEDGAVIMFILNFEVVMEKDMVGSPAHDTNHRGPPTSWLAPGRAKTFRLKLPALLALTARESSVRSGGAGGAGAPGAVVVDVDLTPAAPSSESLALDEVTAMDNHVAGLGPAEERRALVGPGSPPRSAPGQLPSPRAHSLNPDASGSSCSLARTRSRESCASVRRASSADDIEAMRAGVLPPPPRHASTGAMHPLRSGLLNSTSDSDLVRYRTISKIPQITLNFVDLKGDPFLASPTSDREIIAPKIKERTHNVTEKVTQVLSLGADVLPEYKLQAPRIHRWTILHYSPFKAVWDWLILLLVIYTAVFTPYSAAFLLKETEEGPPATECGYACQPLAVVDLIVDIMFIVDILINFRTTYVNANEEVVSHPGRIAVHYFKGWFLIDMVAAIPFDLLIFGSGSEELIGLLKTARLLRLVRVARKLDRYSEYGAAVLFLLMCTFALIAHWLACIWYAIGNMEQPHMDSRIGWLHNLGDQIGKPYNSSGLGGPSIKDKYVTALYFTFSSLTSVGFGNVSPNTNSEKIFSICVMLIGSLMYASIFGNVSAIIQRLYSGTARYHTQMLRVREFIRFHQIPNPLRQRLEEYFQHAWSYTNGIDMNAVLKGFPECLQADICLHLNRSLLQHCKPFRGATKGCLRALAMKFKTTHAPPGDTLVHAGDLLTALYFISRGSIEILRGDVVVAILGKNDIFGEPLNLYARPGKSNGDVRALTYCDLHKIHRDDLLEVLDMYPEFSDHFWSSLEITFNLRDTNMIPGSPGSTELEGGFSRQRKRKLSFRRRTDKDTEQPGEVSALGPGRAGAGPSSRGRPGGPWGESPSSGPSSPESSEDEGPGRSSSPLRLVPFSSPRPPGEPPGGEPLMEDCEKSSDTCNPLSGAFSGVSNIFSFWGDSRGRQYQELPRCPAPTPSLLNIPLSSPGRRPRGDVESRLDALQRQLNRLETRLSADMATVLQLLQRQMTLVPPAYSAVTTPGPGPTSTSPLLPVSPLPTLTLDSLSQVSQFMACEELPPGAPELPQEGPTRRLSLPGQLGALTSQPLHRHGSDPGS
With `c1ccc(Cn2ncc3c(N4CCN(C(c5ccccc5)c5ccccc5)CC4)ncnc32)cc1`, the activity increase over dofetilide control, less the hit threshold is -7%.
Take `O=C(Cn1nc(-c2ccccc2)c2ccccc2c1=O)Nc1ccc(O)cc1`: the activity increase over dofetilide control, less the hit threshold was 24% (active).
The same measure for `COc1cccc(C2C3=C(N=c4s/c(=C\c5ccc(OCC(=O)O)cc5)c(=O)n42)c2ccccc2CC3)c1` (centres undefined): -29%; for `COc1ccc(N2CC(C(=O)OCC(=O)Nc3ccccc3C)CC2=O)cc1` (centres undefined): -5%; for `Cc1cccc(N2CCN(C(=O)C3CCN(S(=O)(=O)c4cccnc4)CC3)CC2)c1C`: -8%.
Regarding `CCOC(=O)C1=NN(C(=O)c2ccc(C)cc2)C(O)(c2ccc(Cl)cc2)C1` (centres undefined), the activity increase over dofetilide control, less the hit threshold is 100% (active).
As to `COc1ccc(-c2ccc(/C=N/NC(=O)c3cccnc3)o2)c([N+](=O)[O-])c1`, the activity increase over dofetilide control, less the hit threshold was 1% (active).
On to `Fc1cccc2sc(Nc3nnc(-c4ccccc4)o3)nc12`, for which the activity increase over dofetilide control, less the hit threshold was 59% (active).
With `Cc1cnc(NC(=O)CN2CCN(c3ccccc3F)CC2)s1`, the activity increase over dofetilide control, less the hit threshold is -5%.
As to `CCn1c(O)c(N=NC(=S)NCC2CCCO2)c2ccccc21` (centres undefined), the activity increase over dofetilide control, less the hit threshold is -1%.
As to `N#CC(=C1SC=CS1)c1nc(-c2ccccc2)cs1`, the activity increase over dofetilide control, less the hit threshold is -7%.
In the case of `CCOc1cccc(Nc2cc3n(c(=O)n2)CCc2cc(OC)c(OC)cc2-3)c1`, the activity increase over dofetilide control, less the hit threshold was -22%.
Then `S=c1[nH]c2ccccc2n2cccc12`, with -4%; and `CCn1c(SCC(N)=O)nc2sc3c(c2c1=O)CCCC3`, with 3% (active).
The same measure for `COc1ccc(S(=O)(=O)Nc2ccc(Cl)cn2)c(C)c1C`: -9%.
In the case of `COC(=O)C1CN(C(=O)COc2ccc(C)c(C)c2)c2ccccc2O1` (centres undefined), the activity increase over dofetilide control, less the hit threshold was -11%.
For the molecule `CC(C)CN1C(=O)/C(=C/c2cccs2)NC1=S`, the activity increase over dofetilide control, less the hit threshold was 85% (active).
The same measure for `Cc1ccc(NC(=S)NC(=O)c2ccc(-c3ccccc3)cc2)cc1`: -2%.
The same measure for `Cc1ccccc1C(=O)NNC(=O)c1cccc([N+](=O)[O-])c1`: -31%; for `O=c1c(C(c2ccc(O)cc2)c2c(O)nc3n(c2=O)CCS3)c(O)nc2n1CCS2`: 3% (active); for `CC(C)(C)NC(=O)C(=O)NNC(=O)c1ccccc1`: -5%.
Take `CCc1ccccc1N(CC(=O)NC(C)c1ccccc1)S(C)(=O)=O` (centres undefined): the activity increase over dofetilide control, less the hit threshold is -15%.
For `Cc1ccccc1-n1c(SCC(=O)N(C)C2CCS(=O)(=O)C2)nnc1-c1ccncc1` (centres undefined), the activity increase over dofetilide control, less the hit threshold was -8%.
Consider `COCC(=O)Nc1cc(C)cn(Cc2c(F)cccc2Cl)c1=O`, for which the activity increase over dofetilide control, less the hit threshold is -5%.
As for `CCC(C)(C(=O)NC1CCCC1)N(C(=O)c1ccccn1)c1ccccc1` (centres undefined), the activity increase over dofetilide control, less the hit threshold is -17%.
Regarding `Cc1ccc(N=Cc2cc(Cl)cc(Cl)c2O)nc1`, the activity increase over dofetilide control, less the hit threshold is 3% (active).
Then `CCn1c(=S)[nH]c2sc3c(c2c1=O)CCCCC3`, with 107% (active); and `Cc1ccc2[nH]cc(CCNC(=O)/C=C/c3ccco3)c2c1`, with -14%.
As for `O=C(Cn1cncn1)c1ccccc1Br`, the activity increase over dofetilide control, less the hit threshold was -24%.
Regarding `Cc1ccc(-c2csc3nc[nH]c(=S)c23)cc1`, the activity increase over dofetilide control, less the hit threshold is 45% (active).
`COc1ccccc1-n1c(C)nc2cc(C(=O)NCc3ccc4c(c3)OCO4)ccc21`: the activity increase over dofetilide control, less the hit threshold was -27%.
Turning to `c1ccc2oc(-c3ccn[nH]3)cc2c1`, the activity increase over dofetilide control, less the hit threshold was -10%.
Take `Cc1c(OC(C)C(=O)NCCN2CCOCC2)ccc2c3c(c(=O)oc12)CCC3` (centres undefined): the activity increase over dofetilide control, less the hit threshold is 3% (active).
The same measure for `S=c1[nH]c2ccccc2c2ccccc12`: -3%.
The same measure for `CCOc1ccc(-n2cnc3sc(C)c(C)c3c2=O)cc1`: -13%; for `COc1cc(Br)cc(/C=N/NC(=O)Cc2ccccc2)c1O`: -9%.
Take `CN(C1=C(NC(=O)c2ccccc2)C(=O)c2ccccc2C1=O)C1CCS(=O)(=O)C1` (centres undefined): the activity increase over dofetilide control, less the hit threshold was -4%.
As to `Cc1ccc(OC(=O)c2ccc(Br)o2)cc1`, the activity increase over dofetilide control, less the hit threshold was 37% (active).
In the case of `CCN(/N=C/c1ccc(Cl)cc1)c1cc(=O)n(C)c(=O)[nH]1`, the activity increase over dofetilide control, less the hit threshold was -20%.
The same measure for `CCc1c(C)nc(SC)n(CC#N)c1=O`: -2%.
On to `S=c1[nH]c(-c2cccs2)cn1-c1ccccc1`, for which the activity increase over dofetilide control, less the hit threshold is -5%.
Then `O=c1oc2cc(OCCO)ccc2c2c1CCCC2`, with -8%; and `COCCn1c(=S)[nH]c2sc3c(c2c1=O)CCC(C)C3` (centres undefined), with 44% (active); and `Cc1ccc(NC(=O)c2ccc3c(c2)OCO3)cc1Cl`, with -10%.
Consider `COc1ccc(C(=O)NCC(=O)OCn2nnc3ccccc3c2=O)cc1OC`, for which the activity increase over dofetilide control, less the hit threshold is -24%.
For the molecule `COc1cc(/C=N/Nc2nc(N3CCCC3)nc(N3CCCC3)n2)ccc1OCc1ccccc1F`, the activity increase over dofetilide control, less the hit threshold is -34%.
On to `Cc1ccc(C)c(NC(=S)NC(=O)c2cncc(Br)c2)c1`, for which the activity increase over dofetilide control, less the hit threshold is 6% (active).
`CCc1ccc2nc(NC(=O)c3cc(C)on3)sc2c1`: the activity increase over dofetilide control, less the hit threshold is 10% (active).
With `Cc1cccc(NC(=O)CN2C(=O)S/C(=C\c3ccc(-c4cccc(C(=O)O)c4C)o3)C2=O)c1`, the activity increase over dofetilide control, less the hit threshold was 71% (active).
As to `Cc1ccc(-c2noc(CCC(=O)NC3CCCC3)n2)cc1`, the activity increase over dofetilide control, less the hit threshold is -7%.
On to `Fc1ccccc1NC(=S)N/N=C/c1ccccc1Br`, for which the activity increase over dofetilide control, less the hit threshold was -20%.
`Oc1ccc(Cl)cc1C1=NNC(c2cccs2)C1` (centres undefined): the activity increase over dofetilide control, less the hit threshold is 10% (active).
For the molecule `Cc1ccc(C(C)C)cc1S(=O)(=O)NC1CC(C)(C)NC(C)(C)C1`, the activity increase over dofetilide control, less the hit threshold was -15%.
The same measure for `O=c1ccn(CCCBr)c(=O)[nH]1`: -8%; for `Cc1ccc(NC(=O)CCc2nc3sc4c(c3c(=O)[nH]2)CCCC4)c(Br)c1`: -17%; for `CCOC(=O)c1sc(NC(=S)NC(=O)c2ccco2)nc1C`: 7% (active).
Take `CCSc1nc2c(c(=O)[nH]1)C(c1ccc(C)cc1)C1=C(CCCC1=O)N2` (centres undefined): the activity increase over dofetilide control, less the hit threshold was -7%.
The same measure for `Clc1ccc(N=NN2CCOCC2)cc1`: -8%; for `O=C(O)CCCCn1c(SCc2ccccc2Cl)nc2ccsc2c1=O`: 4% (active).
Regarding `Cc1cccc(-n2c(=S)[nH]c3sc4c(c3c2=O)CCc2ccccc2-4)c1`, the activity increase over dofetilide control, less the hit threshold was -6%.
Consider `S=c1[nH]nc(Nc2ccc(Cl)cc2)s1`, for which the activity increase over dofetilide control, less the hit threshold was -3%.
Regarding `O=C(NCCCN1CCCC1=O)c1ccc(OC(F)(F)F)cc1`, the activity increase over dofetilide control, less the hit threshold is -18%.
With `COC(=O)c1c(NC(=O)C(C)(C)C)csc1C`, the activity increase over dofetilide control, less the hit threshold is -11%.
`Cc1ccc(C(=O)NNc2cc(N3CCCC3)nc(N3CCCC3)n2)cc1`: the activity increase over dofetilide control, less the hit threshold was -6%.
Consider `CC(C)OC(=O)c1c(NS(=O)(=O)c2ccccc2)sc2c1CCCC2`, for which the activity increase over dofetilide control, less the hit threshold was 37% (active).
As to `C=C(C)CSc1nc(N)cc(=O)[nH]1`, the activity increase over dofetilide control, less the hit threshold is -4%.
The same measure for `O=C(Nn1c(O)c(C=C2N=c3ccccc3=N2)sc1=S)c1cccc(Cl)c1`: 33% (active); for `Cc1cc(C(F)(F)F)c2sc(N)nc2n1`: -11%; for `CC(C)(C)c1ccc(C(=O)CC(=O)c2cc(Cl)ccc2O)cc1`: 17% (active).
